MazEF act – activators of E. coli MazEF toxin-antitoxin RNase; FAM/BHQ RNA-DNA oligo cleavage fluorescence, 5 h; activation, % at 20 µM; P0AE70; 350,000 compounds, 0.32% hits; AID 504720; in the data active means activation above about 50%
Autofluor counter – compound fluorescence in toxin protease inhibitor counterscreen; AID 624483; fluorescence intensity (test concentration not listed); 360,000 compounds, 3.1% hits; compound autofluorescence counterscreen, microsphere flow cytometry; active compounds read high; in the data active means fluorescence intensity above about 16000; inconclusive means no clear call, values can overlap the other calls
BoNT-F LC inh – inhibitors of Botulinum neurotoxin F light chain protease. Multiplex microsphere protease cleavage assay, flow cytometry. inhibition, % at 10 µM. 360,000 compounds, 0.22% hits. AID 588497; in the data active means inhibition above about 35%, passing the limit was not always enough; inconclusive means no clear call, values can overlap the other calls; further: plate controls were buffer without enzyme for full effect and enzyme alone for no effect
BoNT-A LC inh2 – blocks Botulinum neurotoxin A light chain protease | multiplex microsphere protease substrate cleavage, flow cytometry | inhibition, % at 10 µM | 360,000 compounds, 0.17% hits | AID 588499; further: plate controls were buffer without enzyme for full effect and enzyme alone for no effect
Anthrax LF prot – anthrax lethal factor protease inhibition; inhibition, % at 10 µM; 360,000 compounds, 0.12% hits; P15917; multiplex microsphere protease cleavage assay, LF; further: plate controls were buffer without enzyme for full effect and enzyme alone for no effect
VHR inh abs – inhibitors of human VHR1 phosphatase (DUSP3). recombinant VHR phosphatase, pNPP absorbance. 290,000 compounds, 0.52% hits. P51452. inhibition, % at 13.3 µM. AID 1654; in the data active means inhibition above about 50%
An asterisk follows results filed as active; ? = inconclusive; . = no result shown; ! = not confirmed by another sample. The list is not random: actives were taken first. Their share in the collection is about 4.1%. Unless noted, no stated cut-off is given here; in the data, active means inhibition above about 30%; inconclusive means no clear call, values can overlap the other calls; inactive means below that.

SMILES | MazEF act | Autofluor counter | BoNT-F LC inh | BoNT-A LC inh2 | Anthrax LF prot | VHR inh abs
CN1C(=O)NC(=O)[C@]2(Cc3ccccc3N3CCN(c4ccccc4)CC32)C1=O (some centres not stated) | 4 | 16912* | -1 | -2 | -2 | 19
Cc1ccc(N(CC(=O)N2CCOCC2)S(C)(=O)=O)cc1C | -2 | 20113* | 1 | ? | 1 | 5
COc1cccc(NC(=O)N(Cc2ccco2)C(C)c2cccs2)c1 (configuration not stated) | -1 | 7701 | -3 | -2 | -2 | 20
Cc1ccc(C)c(N2CCN(S(=O)(=O)c3ccc4c(c3)CCN4C(=O)CCC(=O)O)CC2)c1 | 0 | 5743 | -7 | 0 | 6 | 29
Cc1nnc(SCC(=O)N2CCCc3ccccc32)[nH]c1=O | -1 | 16177* | 0 | 1 | -2 | -17
COc1ccc(Nc2nc(OC)nc(N3CCN(c4ccc(OC)cc4)CC3)n2)cc1 | 9 | 12487 | -12 | -4 | -4 | 2
COCCCNC(=O)/C=C/c1cccc(Cl)c1 | -3 | 20665* | -2 | 0 | -3 | 3
CCCCNC(=O)c1sc2ncnc(N3CCc4ccccc4C3)c2c1C | -12 | 10137 | -4 | 0 | -3 | 17
COc1cc(C(=O)Nc2ccc(S(=O)(=O)N3CCc4ccccc43)cc2)cc(OC)c1OC | -4 | 18077* | -3 | -2 | 0 | 10
C=CCn1c(=N)c(S(=O)(=O)c2ccc(C)c(C)c2)cc2c(=O)n3ccccc3nc21 | 183* | 5659 | 1 | 0 | 1 | 2
OCCCn1c(-c2ccccc2)nc(=S)c2c1CCCC2 | 3 | 21784* | 2 | ? | 1 | 15
COc1ccccc1Oc1coc2cc(OC(=O)N3CCOCC3)ccc2c1=O | 8 | 22043* | 2 | 3 | 5 | 6
Cc1ccc(C(C)C)cc1OCCOCCN1CCCC1 | 92* | 4992 | -30 | -1 | -9 | 30
Cn1cnnc1SCC(=O)Nc1ccccc1 | 6 | 5422 | -1 | 0 | 4 | 9
CC(C)=CCc1c(O)ccc2c1OC(c1ccc(O)c(O)c1)CC2=O (configuration not stated) | 86* | 6073 | -12 | -2 | -3 | -6
COc1cccc(-n2c(O)c(C=NCc3ccc4c(c3)OCO4)c(=O)[nH]c2=O)c1 | 0 | 22432* | 0 | 0 | 0 | 28
COc1cc(C=C2NC(=O)NC2=O)ccc1O | -2 | 3587 | 3 | 0 | -6 | .
Cn1nc(N)c2c(-c3ccc(Cl)cc3)c(C#N)c(N)nc21 | 6 | 9853 | 2 | 1 | -5 | -1
CC1CCCC(NC(=O)CSc2nnc(-c3cccnc3)n2N)C1C (configuration not stated) | 3 | 18627* | 10 | 1 | 3 | .
COc1ccc(-c2nc(-c3cccc(C)c3)no2)cc1OC | 5 | 7951 | -1 | 0 | -6 | -9
Cc1ccc(NC(=O)NCCCN2CCCC2=O)cc1 | -1 | 22287* | 1 | 2 | -2 | 35
Cc1ccc(S(=O)(=O)N(CC(O)CN2CCCCC2)c2ccccc2)cc1 (configuration not stated) | 6 | 5832 | -12 | 0 | -2 | 13
C#CCOC(=O)c1ccccc1C(=O)N(CC)CC | -1 | 17452* | -7 | ? | 0 | 21
CCCCCn1c(SCc2ccncc2)nc2cc(C(=O)NCc3ccco3)ccc2c1=O | -16 | 19744* | 2 | ? | -9 | 30
COc1ccc(CNC(=O)Cn2cnc3c(=O)n(C)c(=O)n(C)c32)cc1 | -1 | 21079* | -4 | -3 | 0 | 9
SMILES | MazEF act | Autofluor counter | BoNT-F LC inh | BoNT-A LC inh2 | Anthrax LF prot | VHR inh abs
CCOC(=O)c1nn(-c2ccc3c(c2)OCCO3)cc1O | 2 | 3244 | -4 | 0 | -4 | 13
O=c1[nH]c2cc([N+](=O)[O-])ccc2c2cc(Br)ccc12 | 2 | 3507 | -2 | 0 | 0 | .
COc1ccc(NC(=O)COC(=O)C2CC(=O)N(CCc3ccc(OC)c(OC)c3)C2)cc1Cl (configuration not stated) | 4 | 3785 | 4 | -1 | -2 | .
Cc1ccc2c(c1)CCCN2C(=O)c1cccs1 | -1 | 20191* | -4 | -2 | 2 | -19
CCOC(=O)/C=C1\SCC(=O)N1CC(=O)Nc1ccc(OC)c(OC)c1 | 8 | 3678 | -3 | -1 | 1 | -12
O=C(Nc1cccc2nsnc12)c1cccs1 | 1 | 21640*! | 4 | 2 | 0 | 4
Cc1cc(C)n(-c2cc(N3CCOCC3)ncn2)n1 | 3 | 6135 | -4 | -1 | -2 | 25
O=C(CC(Nc1ccccc1)C(=O)O)c1ccccc1 (configuration not stated) | 12 | 3527 | 42* | 1 | 1 | 22
N/C(=N\OS(=O)(=O)c1ccc(Br)cc1)c1ccncc1 | 3 | 21736* | 6 | 3 | 3 | 14
Cn1c(SCc2cccc(F)c2)nnc1-c1ccccn1 | 4 | 16789* | 1 | 0 | -2 | 22
COc1cc2c(cc1OC)C(=NO)CCCC2 | -2 | 4005 | 6 | 0 | 0 | .
CCOC(=O)c1sc2nc(C)nc(NCc3ccc(F)cc3)c2c1C | -3 | 4575 | -1 | -1 | -6 | -8
CC(Oc1ccc(Cl)cc1Cl)c1nc(-c2ccc(NC(=O)c3ccncc3)cc2)no1 (configuration not stated) | -8 | 21041* | -6 | -2 | -2 | -8
O=C(Nc1nc2ccsc2c(=O)s1)C1CCC1 | -8 | 5763 | 6 | 0 | 6 | 16
O=C(OCCN1C(=O)c2ccccc2C1=O)C1CCN(S(=O)(=O)c2cccs2)CC1 | 3 | 22995* | -2 | ? | -5 | 18
Cc1cc2c(s1)NC(=O)CN=C2c1cccs1 | 5 | 19677* | 0 | ? | -1 | -13
Cc1cccc(C)c1NC(=S)N/N=C/c1ccc(OCCC(C)C)cc1 | -2 | 20711* | -6 | -4 | -1 | -17
COc1ccc(C2C(C#N)=C(N)Oc3cc(O)ccc32)cc1Cl (configuration not stated) | 14 | 4572 | 35* | 0 | 3 | 15
COc1ccc(-n2c(-c3ccc(C)cc3)nc3ccccc3c2=O)cc1 | 5 | 5961 | -7 | 0 | 3 | -1
C(=N\n1cnnc1)/c1ccc2c(c1)OCO2 | 2 | 24727* | -3 | -2 | 0 | 3
COc1ccc(NC(=O)c2cc(C3CCCCN3C(=O)c3ccc4c(c3)CCO4)on2)c(C)c1 (configuration not stated) | . | 3517 | 2 | -1 | 5 | .

Screening results deposited in PubChem BioAssay by several laboratories.
